High-throughput results: PubChem, Center for Chemical Genomics, University of Michigan
Dicer processing – human Dicer pre-microRNA cleavage inhibition; 47,000 compounds, 6% hits; AID 1347074; cat-ELCCA pre-miR-21 Dicer processing, chemiluminescence; hits give high values; Q9UPY3; z-score at 25 µM; in the data active = z-score above about 3, passing the limit was not always enough;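 note: higher signal means more uncleaved substrate so more Dicer inhibition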
Of the large screens only hits and unclear results are named; the others gave an inactive call. This excerpt belongs to a sample that is enriched for hits.

CCN(CC)c1ccc(Nc2nc(-c3cccnc3)cs2)cc1	none
O=C(CSc1nc2ccccc2nc1N1CCOCC1)NCc1ccco1	Dicer processing 3.4
C=CCOc1ccc(/C(O)=C2/C(=O)C(=O)N(CC3CCCO3)C23C(=O)N(C)c2ccccc23)cc1C (stereo not drawn)	Dicer processing 5.2
Cc1oc(-c2ccccc2)nc1CC(=O)O	none
COC(=O)CN(C#N)c1nc(C)cc(C)n1	Dicer processing 6.7
CCOC(=O)c1cnc2cc(Cl)c(F)cc2c1OCC	none
COC(=O)CC(=O)CSc1nc(C)c(C)cc1C#N	none
COC(=O)c1sccc1N/N=C(\C#N)S(=O)(=O)c1ccccn1	none
Fc1ccc(C2=CC(c3ccccc3Cl)n3ncnc3N2)cc1 (stereo not drawn)	none
O=C(Nc1ccc2nn(-c3ccccc3)nc2c1)c1cc2ccccc2o1	none
CSC1=C(C#N)C(c2ccc3c(c2)OCO3)C2=C(CCCC2=O)N1 (stereo not drawn)	none
O=C(CSc1nnc2c(n1)[nH]c1ccccc12)Nc1nc2ccccc2s1	Dicer processing 5.4
COC(=O)/C(C#N)=C/c1cccc(Br)c1	Dicer processing 9.3
CC(C)(C)n1[nH]c(-c2ccccc2)cc1=O	none
COc1ccc2c(c1)c(=O)oc1cc(OCc3ccc(F)cc3)ccc12	none
COc1ccc2c(c1)c(CC(=O)O)c(C)n2Cc1ccc(Cl)cc1	none
COc1ccc(-c2nc3n(n2)C(c2ccc4c(c2)OCO4)C2=C(CCCC2=O)N3)cc1OC (stereo not drawn)	none
Clc1nc(NCCN2CCOCC2)nc(N2CCC(Cc3ccccc3)CC2)n1	none
COC(=O)C1=C(C(=O)OC)SC(=C2C(=S)C(C)(C)Nc3ccc(OC)cc32)S1	none
Cc1noc(/C=C/c2cn(C)c3ccccc23)c1[N+](=O)[O-]	none
CC1=CC(c2ccc(Cl)cc2)n2nc(NC(=O)c3ccco3)nc2N1 (stereo not drawn)	Dicer processing 9.8
O=C(c1cc2ccccc2oc1=O)N1CCc2cc([N+](=O)[O-])ccc21	none
C(#Cc1ccccc1)CNCCc1c[nH]c2ccccc12	Dicer processing 4.1
Cc1cn[nH]c1	none
CCOC(=O)c1sc(/S(C)=N/S(=O)(=O)c2ccc(Cl)cc2)c2c1CCC=C2 (stereo not drawn)	none
CCOC(=O)C1CCN(S(=O)(=O)c2cccc3cccnc23)CC1	none
O=C(CSc1nc2ccccc2c(=O)n1-c1ccc(F)c(Cl)c1)c1ccccc1	none
CN(C)c1ccc(C2N[C@@H](C(=O)O)C(C)(C)S2)cc1 (stereo partly drawn)	none
Cc1sc(-c2ccsc2)nc1-c1ccc(-c2ccccc2F)cc1	none
COc1cc(C2Oc3ccccc3C3CC(c4ccccc4)=NN32)ccc1OC(C)=O (stereo not drawn)	Dicer processing 4.5
O=c1oc(-c2ccc(Cl)c(Cl)c2)nn1-c1ncccc1C(F)(F)F	none
OC(CNC1CCCCC1)Cn1c2ccccc2c2ccccc21 (stereo not drawn)	none
CCOc1cccc(C2Nc3c(C)cccc3-c3cc(C)nn32)c1O (stereo not drawn)	none
O=C(/C=C(\C(=O)c1ccccc1)c1ccccc1)c1ccc(Cl)cc1	none
COc1cccc(C=NC2CCN(Cc3ccccc3)CC2)c1OC	none
CCOC(=O)CSc1nnc2c(n1)[nH]c1ccccc12	none
O=C(Nc1cccc(Cl)c1)Nc1nccc(-c2cc(OCC(F)(F)F)ccc2OCC(F)(F)F)n1	none
COc1ccc(CC2CCc3ncc(C)cc3C2)cc1 (stereo not drawn)	none
COc1ccccc1N1C(=O)CC(N2CCN(c3ccc(F)cc3)CC2)C1=O (stereo not drawn)	none
COC(=O)c1cnc(Nc2ccc(C(C)(C)C)cc2)c([N+](=O)[O-])c1	none
O=C(Nc1ccc(Oc2ccc(NC(=O)c3ccccc3Cl)cc2)cc1)c1ccccc1Cl	none
O=c1c2c(nc(NCCCO)n1-c1ccccc1)-c1ccccc1CC21CCCC1	none
COc1ccc(NC(=S)NCCCC2C=NNC2=O)cc1 (stereo not drawn)	none
O=C(O)C1C2C=CC3(CN(c4ccccc4)C(=O)C13)O2 (stereo not drawn)	none
S=C(N/N=C/c1cccnc1)NC1CC2CC1C1C=CCC21 (stereo not drawn)	none
CCOC(=O)C(=CNc1ccc(OC(F)(F)F)cc1)C(=O)OCC	none
Cc1nnc2n1NC(c1ccc(Cl)cc1)C(C(=O)NCc1ccco1)S2 (stereo not drawn)	none
O=C1CSC(c2ccc(Cl)cc2Cl)N1c1ccccn1 (stereo not drawn)	none
Nc1ccccc1Sc1cc(C(F)(F)F)cc([N+](=O)[O-])c1Sc1ccccc1N	none
CC1CN=C(N(C(=O)Nc2ccc(Cl)cc2)C(C)c2ccccc2)S1 (stereo not drawn)	none
CCOC(=O)N1CCCN=C1NNc1cc(Cl)ccc1OC	none
COc1ccc(/C(O)=C2/C(=O)C(=O)N(CCCN(C)C)C23C(=O)N(C)c2ccccc23)cc1 (stereo not drawn)	Dicer processing 3.7
CS(=O)(=O)c1sc(C#N)c2c1C(=O)CC(c1ccccc1)C2 (stereo not drawn)	Dicer processing 5.7
Cc1cc(=O)n2ncnc2n1CC(=O)N/N=C/c1ccc(Cl)cc1	none
Cc1[nH]n(-c2ccccc2)c(=O)c1N=Nc1c(C)n(C)n(-c2ccccc2)c1=O	none
O=c1c(-c2cccc(Cl)c2)c(C(F)(F)F)oc2cc(O)ccc12	none
CCOc1cc(C2C(C(=O)OCC3CCCO3)=C(C)NC3=C2C(=O)CCC3)ccc1O (stereo not drawn)	none
Cn1c(=O)c2c(-c3ccccc3)n3c4ccccc4nc(-c4cccnc4)c3c2n(C)c1=O	none
COc1ccc(-c2cnc3c(-c4ccccc4)cnn3c2N)cc1OC	none
COc1cccc(C=NCCCC2C=NNC2=O)c1O (stereo not drawn)	Dicer processing 5.2
CN(C)c1oc(-c2cccs2)nc1S(=O)(=O)c1ccc(Cl)cc1	none
Cn1c(=O)c2c(-c3ccccc3)n(-c3ccccc3Br)cc2n(C)c1=O	none
COc1ccc(Br)cc1C1SCCN1S(=O)(=O)c1cccc(C)c1 (stereo not drawn)	none
CCCCn1c(-c2ccc(N)cc2)nc2ccccc21	none
CN(C)/C=C/C(=O)c1cc(Cl)ccc1Cl	none
Oc1ccccc1C1=NN2C(C1)c1ccccc1OC2c1cccs1 (stereo not drawn)	none
COC(=O)c1ccc(-c2nn(C)c(=O)c3ccccc23)cc1	none
O=C1CC(c2ccccc2)CC2=C1C(c1cccnc1)Nc1ccccc1N2 (stereo not drawn)	none
O=C(c1ccccn1)c1ccc2ccccc2n1	none
Cc1cc2n(n1)C(c1ccc(N(C)C)cc1)Nc1c(C)cccc1-2 (stereo not drawn)	Dicer processing 6.03
COc1ccc(OCC(O)Cn2nnc3ccccc32)cc1 (stereo not drawn)	none
CN(C)CCCNC(=O)c1c(F)cccc1NC(=O)c1cccc(C(F)(F)F)c1	none
CCOC(=O)c1cnc(C(F)(F)F)nc1Oc1ccccc1	none
CC1=CCC2C(=O)N(c3ccc(N4CCOCC4)cc3)C(=O)C2C1 (stereo not drawn)	none
Cc1cc(=O)n(-c2ccc(O)cc2)[nH]1	none
O=C1CC(c2ccccc2)CC2=C1C(c1ccc(F)c(F)c1)Nc1ccccc1N2 (stereo not drawn)	Dicer processing 4.6
COc1cc(C)c(S(=O)(=O)N2CCN(Cc3ccc4c(c3)OCO4)CC2)cc1C	none
CC(N)=O	Dicer processing 4.06
COc1ccc(Cc2nc3c4c5c(sc4ncn3n2)CCCCC5)cc1	none
COc1cc(CCC(C)NCc2ccccc2)ccc1O (stereo not drawn)	none
Cc1ccc(-c2cc3nc(-c4ccc(Cl)cc4)cc(C(F)(F)F)n3n2)cc1	none
Cc1ccc(S(=O)(=O)N2CCN(Cc3ccc4c(c3)OCO4)CC2)cc1	Dicer processing 7.36
CCN(CC)CC#CC(O)(c1ccccc1)c1ccccc1	none
Cc1onc(-c2c(Cl)cccc2Cl)c1NC(=O)NC(C)C	none
O=S(=O)(Nc1ccccc1N1CCOCC1)c1ccc(S(=O)(=O)c2ccccc2)s1	none
Cc1nc2nc(-c3ccccc3)cc(=O)n2[nH]1	none
